Laboratory results: the supplement of paper PMC7695840
Where a name gives a salt, the structure may show the parent alone.

tested on: Staphylococcus aureus MW2 delta-mecA (mecA-); assay: normalized GFP fluorescence (growth of mecA- strain) (fraction of control range); higher = more growth of mecA- strain; conditions: compound concentration: 150 uM; cefoxitin: subinhibitory; fluorescent label: GFP
Summary of the method: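 Compound at 150 μM (1.5% DMSO) in 1536-well plates received 5 µL/well of pre-induced S. aureus MW2 cells mixed 1:1, gene-carrying with DsRed and gene-deleted with GFP, in LB with a daily-set subinhibitory antibiotic dose, single replicate. After 20 h unshaken at 37 °C, 90% humidity, DsRed (540/590) and GFP (485/520) were measured and scaled per plate between single-strain control medians. Plates with high untreated ratios and rows with DsRed/GFP >10 were excluded.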

Compared with `C=C[C@H]1CN2CC[C@H]1C[C@H]2[C@H](O)c1ccnc2ccc(OC)cc12`, `COC(=O)[C@H](c1ccccc1Cl)N1CCc2sccc2C1` is lower in “normalized GFP fluorescence” value: 0.628 for the first, 0.0333 for the second.

Compared with `CCCCC(=O)O[C@]1(C(=O)CO)CC[C@H]2[C@@H]3CCC4=CC(=O)CC[C@]4(C)[C@H]3[C@@H](O)C[C@@]21C`, `CCCCCOC(=O)Nc1nc(=O)n([C@@H]2O[C@H](C)[C@@H](O)[C@H]2O)cc1F` [Capecitabine (Xeloda)] is lower in “normalized GFP fluorescence” value: 0.382 for the first, 0.0511 for the second.

Going from `C1CCN2C[C@@H]3C[C@@H](CN4CCCC[C@@H]34)[C@H]2C1` to `OC(CCN1CCCC1)(c1ccccc1)C1CCCCC1` (configuration not stated), the “normalized GFP fluorescence” value falls from 0.334 to 0.159.

Compared with `COCC1=C(C(=O)OC(C)OC(=O)OC(C)C)N2C(=O)[C@@H](NC(=O)/C(=N\OC)c3csc(N)n3)[C@H]2SC1` (some centres not stated), `CO/N=C(\C(=O)N[C@@H]1C(=O)N2C(C(=O)OC(C)OC(C)=O)=C(COC(N)=O)CS[C@H]12)c1ccco1` (some centres not stated) is higher in “normalized GFP fluorescence” value: 0.00501 for the first, 0.0118 for the second.

First: CC(=O)N(CC(O)CN(C(C)=O)c1c(I)c(C(=O)NCC(O)CO)c(I)c(C(=O)NCC(O)CO)c1I)c1c(I)c(C(=O)NCC(O)CO)c(I)c(C(=O)NCC(O)CO)c1I (configuration not stated)
Second: CN(C)[C@@H]1C(O)=C(C(N)=O)C(=O)[C@@]2(O)C(O)=C3C(=O)c4c(O)cccc4[C@@](C)(O)[C@H]3[C@H](O)[C@@H]12 [Oxytetracycline dihydrate]
The “normalized GFP fluorescence” value of the first is higher: 0.268 for the first, 0.0661 for the second.

Compared with `COc1cccc2c1C(=O)c1c(O)c3c(c(O)c1C2=O)C[C@@](O)(C(C)=O)C[C@@H]3O[C@H]1C[C@H](N)[C@H](O)[C@H](C)O1`, `COc1cccc2c1C(=O)c1c(O)c3c(c(O)c1C2=O)C[C@@](O)(C(=O)CO)C[C@@H]3O[C@H]1C[C@H](N)[C@@H](O)[C@H](C)O1` is lower in “normalized GFP fluorescence” value: -0.00425 for the first, -0.00778 for the second.

First: CO[C@H]1C[C@@H]2CC[C@@H](C)[C@@](O)(O2)C(=O)C(=O)N2CCCC[C@H]2C(=O)O[C@H]([C@H](C)C[C@@H]2CC[C@@H](O)[C@H](OC)C2)CC(=O)[C@H](C)/C=C(\C)[C@@H](O)[C@@H](OC)C(=O)[C@H](C)C[C@H](C)/C=C/C=C/C=C/1C
Second: Cc1c2oc3c(C)ccc(C(=O)N[C@@H]4C(=O)N[C@H](C(C)C)C(=O)N5CCC[C@H]5C(=O)N(C)CC(=O)N(C)[C@@H](C(C)C)C(=O)O[C@@H]4C)c3nc-2c(C(=O)N[C@@H]2C(=O)N[C@H](C(C)C)C(=O)N3CCC[C@H]3C(=O)N(C)CC(=O)N(C)[C@@H](C(C)C)C(=O)O[C@@H]2C)c(N)c1=O
The “normalized GFP fluorescence” value of the first is higher: 0.0214 for the first, -0.00268 for the second.

Going from `O=C(/C=C/c1cccc(S(=O)(=O)Nc2ccccc2)c1)NO` [Belinostat (PXD101)] to `CCN(Cc1ccncc1)C(=O)C(CO)c1ccccc1` (configuration not stated), the “normalized GFP fluorescence” value rises from 0.364 to 0.402.

First: Fc1ccc(C(c2ccc(F)cc2)N2CCN(C/C=C/c3ccccc3)CC2)cc1
Second: O=C(CCCN1CC=C(n2c(=O)[nH]c3ccccc32)CC1)c1ccc(F)cc1
The “normalized GFP fluorescence” value of the first is lower: 0.0954 for the first, 0.664 for the second.

First: C=CCCCCCCCCC(=O)O
Second: CC(C)NCC(O)COc1ccc(CC(N)=O)cc1 (configuration not stated)
The “normalized GFP fluorescence” value of the first is lower: 0.13 for the first, 0.323 for the second.

Going from `CC1(C)[C@H](C(=O)O)N2C(=O)C[C@H]2S1(=O)=O` to `CC1=C(C(=O)O)N2C(=O)[C@@H](NC(=O)[C@H](N)C3=CCC=CC3)[C@H]2SC1`, the “normalized GFP fluorescence” value falls from 0.00608 to 0.00153.

First: CO[C@@]1(NC(=O)Cc2cccs2)C(=O)N2C(C(=O)O)=C(COC(N)=O)CS[C@@H]21
Second: CCOC(=O)C1=C(C)NC(C)=C(C(=O)OCC)C1c1ccccc1/C=C/C(=O)OC(C)(C)C [Lacidipine (Lacipil, Motens)]
The “normalized GFP fluorescence” value of the first is lower: 0.00393 for the first, 0.112 for the second.

First: Cc1cc(/C=C/c2ccc3cc(N(C)C)ccc3[n+]2C)c(C)n1-c1ccccc1
Second: CN(Cc1ccc(C(C)(C)C)cc1)Cc1cccc2ccccc12 [Butenafine HCl]
The “normalized GFP fluorescence” value of the first is lower: -0.0128 for the first, 0.11 for the second.

First: Nc1ccn([C@@H]2O[C@H](CO)[C@@H](O)[C@@H]2O)c(=O)n1
Second: COc1cccc2c1C(=O)c1c(O)c3c(c(O)c1C2=O)C[C@@](O)(C(=O)CO)C[C@@H]3O[C@H]1C[C@H](N)[C@H](O)[C@H](C)O1 [Doxorubicin (Adriamycin)]
The “normalized GFP fluorescence” value of the first is higher: 0.00362 for the first, -0.0343 for the second.

Going from `Cc1cc(CC(=O)O)n(C)c1C(=O)c1ccc(Cl)cc1` to `NNC(=O)c1ccncc1`, the “normalized GFP fluorescence” value falls from 0.288 to 0.19.

Compared with `Oc1c(Cl)cc(Cl)c(Cl)c1Cc1c(O)c(Cl)cc(Cl)c1Cl`, `CCC(C)(C)c1ccc(CC(C)CN2C[C@@H](C)O[C@@H](C)C2)cc1` (some centres not stated) is lower in “normalized GFP fluorescence” value: 0.11 for the first, 0.099 for the second.
